The first experiment concerns the target FAM163B. As to the kind of experiment: pooled miR-30 sensor sort-seq; sequence = guide strand. The conditions noted are these: shRNA.
TCCTCCGACTCGTCCTTCTTGC: the sensor-assay potency score (higher = more potent) was -1.53. TTCTGGCTGAAGGAGGTGGAGG had a sensor-assay potency score (higher = more potent) of -1.34. The same measure, in the same setting: the value for TTGTAGAGCACGCGCTCCCCGC was -1.32; that for TTCTTGCAGCAGTAGTACTGGA was -0.857. The same measure, in the same setting: the value for TTGCGGTTGGAGTGCAGCGGGG was -1.47; that for TAGCACAGAACAGCGATGATGC was -0.556. TCGCAGTGGGAGCAGCTGCGGC displayed a sensor-assay potency score (higher = more potent) of -1.52.

In the case of TTGGTCAGCACCAGGTTGCGGT, the sensor-assay potency score (higher = more potent) was -0.802. In turn, TAGAGCACGCGCTCCCCGCCGT gave a sensor-assay potency score (higher = more potent) of -0.76.

The sequence TCCTGCAGGAAGAAGGTGGGGG displayed a sensor-assay potency score (higher = more potent) of -0.682. Still for that read-out and setting: the value for TCTTGCAGCAGTAGTACTGGAG was -0.35; that for TCCGACTCGTCCTTCTTGCAGC was -1.44.

For another experiment, the target named is FAM164C. The description is as above. The conditions noted are these: shRNA.
In the case of ATCACTTTCTGGATCTTGCTGG, the sensor-assay potency score (higher = more potent) worked out at 0.553.

In the case of TTATCCAGAATCAACTCTTTGT, the sensor-assay potency score (higher = more potent) is -0.353. With TAGTCTTCGGATCTGCACCCAC, the sensor-assay potency score (higher = more potent) is -0.402.

With TAATTTTCTGTAGCTCTCCGTT, the sensor-assay potency score (higher = more potent) is -0.559.

TTCTTGATGGTCTTACACTTGG yielded a sensor-assay potency score (higher = more potent) of -0.537. As to TTTACTGCTGAAGAGAAGCAGA, the sensor-assay potency score (higher = more potent) was -0.62.

Take TTGATGGTCTTACACTTGGGAA: the sensor-assay potency score (higher = more potent) is -1.53.

TTTGTTGCTCAAAAGCTGCTTC yielded a sensor-assay potency score (higher = more potent) of 0.134.

The sequence TTTCTTTCTGCTTTGCATCAAA gave a sensor-assay potency score (higher = more potent) of -1.22.

Sequence TAGAGGTGGAAGACAGTTCTTG came in with a sensor-assay potency score (higher = more potent) of -0.364. Turning to TAGCTCTGCAGGCAGATCTGGG, the sensor-assay potency score (higher = more potent) was -1.11.

The target of a further experiment is FAM174A. The description is as above. The conditions noted are these: shRNA.
In turn, TATCTCCTAGTCTTTCGGTTTC registered a sensor-assay potency score (higher = more potent) of -1.02. Turning to TAGTTCAGGCAGCAACAGCAGG, the sensor-assay potency score (higher = more potent) was -1.17. In turn, TGTTAGTGTCCAAAACTCCATA came in with a sensor-assay potency score (higher = more potent) of -0.864. On the same count and under the same terms, the value for TGATCGTCCGTCTCAAGCCCGG was -1.42; that for TTCTAAAGGTGTCAATTCCATA was -1.28; that for TTCTTCTTCTCATCCTGACCGT was -0.117. ATATCTCCTAGTCTTTCGGTTT: the sensor-assay potency score (higher = more potent) is -1.26.

ATTTTCTATGTTAGTGTCCAAA registered a sensor-assay potency score (higher = more potent) of -1.74. On to TAGTCTTTCGGTTTCTTCTTCT, for which the sensor-assay potency score (higher = more potent) turned out to be 0.156. Take AAGTACACCAGCACCGCGCCGC: the sensor-assay potency score (higher = more potent) is -0.391. For the sequence TTGGCATCAAACAACGTGTTGT, the sensor-assay potency score (higher = more potent) was -0.0509. TCTTCTTCTCATCCTGACCGTC registered a sensor-assay potency score (higher = more potent) of -0.459.

The record behind these values is the OligoGym collection.
Further: reference of the scale not given here.
